The values below come from the supplement of paper PMC11417369.

Over roughly 25,000 sequences, “ln(normalized median fluorescence intensity)” has its median near 7.1; the highest 2% begin near 10. Only a selection was taken, and the highest values are over-represented in it overall.

For the assay, the system named is PfSIP2 AP2 domain 1 (GST-tagged). The assay can be described thus: gcPBM binding intensity (ln(normalized median fluorescence intensity)); higher = stronger DNA binding. An outline of the steps: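 DNA-binding domains from P. falciparum, fused to GST and produced in E. coli, were put on an Agilent 4 × 180k double-stranded probe array for 1 h in 1× PBS holding 1% milk, 0.2 mg/ml BSA, 0.5% salmon testes DNA and 0.03% Triton X-100. Probes were primer-extended, 36 bp long and drawn from intergenic genomic regions, with negative controls included. After Alexa488 anti-GST antibody detection and a 488 nm scan, binding intensity was set as the highest Masliner-normalised natural-log median intensity across replicate spots of either probe orientation.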
For the sequence “TATCTTATAAACTCTGCACACATAATATATTAAATG [CACACA_site8587]”, the “gcPBM binding intensity (ln)” value was 9.1.

As for AAAAGTCTCTTTTTAGTGCACATTTTATTTAAATAT, the “gcPBM binding intensity (ln)” value was found to be 10.2.

As to “AAGGATTATTTTAATCGTACATGTGTAAATAATATA [XGTACX_site6177]”, the “gcPBM binding intensity (ln)” value stood at 6.98.

As to “TAATAAAAAAAGTGCACACACATAATATATATATAT [CACACA_site3340]”, the “gcPBM binding intensity (ln)” value was found to be 10.4.

On to “ATAATTTCAATATTTAATATCATATATATATATTTT [GTGCAC_negctrl_site713]”, for which the “gcPBM binding intensity (ln)” value was 6.94.

As to “ATTTATTTATTTATATGTACATATATATATATATAT [XGTACX_site339]”, the “gcPBM binding intensity (ln)” value was 9.54.

As to “TGAAGGTCAGTTCACAGTACCCAGTAACTCTACGGA [XGTACX_site2554]”, the “gcPBM binding intensity (ln)” value was found to be 6.62.

As to “TTTAAATACAGACATACACACATACACAGACATATA [CACACA_site4460]”, the “gcPBM binding intensity (ln)” value was 6.97.

“GTGTTAATTTTAAATTGTACAAAATTTATATGATTT [XGTACX_site348]”: the “gcPBM binding intensity (ln)” value amounted to 7.19.

For the sequence “GATTTTTAAAATATCACACATAAAAAAAAAAAAAAA [CACACA_site5516]”, the “gcPBM binding intensity (ln)” value is 6.96.

Consider “ACAAATTGTTAAAGGTGTACAATACATATATAAGAA [XGTACX_site4906]”, for which the “gcPBM binding intensity (ln)” value is 7.38.

Consider “TAAAAATAATTTGCATGTACATAGGTCGATGTATTT [XGTACX_site1357]”, for which the “gcPBM binding intensity (ln)” value worked out at 7.08.

Turning to CTCATTTTGTTAATGGTGCAAAAAAAAAAAAAAAAA, the “gcPBM binding intensity (ln)” value was found to be 11.

Regarding “TATATATATATGTGCACACATAATAAAAAAAAAAAT [CACACA_site3831]”, the “gcPBM binding intensity (ln)” value was determined as 9.49.

Consider “ATATATATATATGTATGTATATATATATGTTTGATT [XGTACX_negctrl_site62]”, for which the “gcPBM binding intensity (ln)” value is 9.56.

With “ATAGTAATGCATAAATATATATTATATATATATATA [XGTACX_negctrl_site576]”, the “gcPBM binding intensity (ln)” value is 9.1.

Turning to “AATATAAGAATATATACACACATAAATACATACATA [CACACA_site4128]”, the “gcPBM binding intensity (ln)” value stood at 7.01.

“TATATATATATAAGTGCACACTGAACCAAGAAAATT [CACACA_site5637]”: the “gcPBM binding intensity (ln)” value stood at 9.97.

With TTTTTTTTTTTTCACGTGCACTATACATATAAGTAA, the “gcPBM binding intensity (ln)” value worked out at 10.5.

Regarding “TAATATATATGTATGGCACACACGGATAAATATATA [CACACA_site930]”, the “gcPBM binding intensity (ln)” value was determined as 7.04.

As to “TATACAAGTATATAGGTGCATATATAAGTATATATT [GTGCAC_site9994]”, the “gcPBM binding intensity (ln)” value was 10.3.

With “CACCTCAATATTCACATACACACAATATCATCGAAG [CACACA_site1675]”, the “gcPBM binding intensity (ln)” value stood at 7.33.

On to “ACAAAAAAATAAGGTGCACACAAAAAAAAAAAAAAA [CACACA_site8171]”, for which the “gcPBM binding intensity (ln)” value came out at 12.

On to “TATATATATATATATATATATATGTATGTGCATTTA [TGCATGCA_negctrl_site53]”, for which the “gcPBM binding intensity (ln)” value amounted to 9.08.

Regarding “CTTAATTTAATGAAATGTACATATAAAAATATTATA [XGTACX_site3303]”, the “gcPBM binding intensity (ln)” value was 7.11.

Regarding “TTGGGTGCATATATTTGTACACATTATTTCTATTTT [XGTACX_site3688]”, the “gcPBM binding intensity (ln)” value was 12.

On to “AAAAAAAAAGATCACACACACATAAATATAAACAAA [CACACA_site5285]”, for which the “gcPBM binding intensity (ln)” value is 6.92.

In the case of “AACTGTACAATTTTTGTGCACAATAATTATTAATAT [GTGCAC_site9462]”, the “gcPBM binding intensity (ln)” value was 8.74.

Consider “ATATATGACTAATAAAGTACATACTTCATATAATTA [XGTACX_site6699]”, for which the “gcPBM binding intensity (ln)” value was found to be 7.06.

In the case of “TACGTTATATACAACTGTACTTGGATAATTATTAAC [XGTACX_site5614]”, the “gcPBM binding intensity (ln)” value came out at 7.13.

Turning to “TATATTTTTATGTGTGTGCACAAAATAACAAAATAT [GTGCAC_site9596]”, the “gcPBM binding intensity (ln)” value came out at 9.36.

For the sequence “AAATAAAAATTAAAAAAATAGAAACGAATTGAATGC [TGCATGCA_negctrl_site365]”, the “gcPBM binding intensity (ln)” value was determined as 7.2.

On to “TTAAGTAGTACATACACACACATATACAAAAAGAAA [CACACA_site3972]”, for which the “gcPBM binding intensity (ln)” value is 7.3.

Turning to “TTTTCAAAAATATATACACACATGCATATTACGGTG [CACACA_site775]”, the “gcPBM binding intensity (ln)” value was found to be 6.98.

Consider “ATGTATATAATATTATGTACATATATGAAATATTTT [XGTACX_site8168]”, for which the “gcPBM binding intensity (ln)” value was found to be 7.02.

For the sequence TAATAAATGTTATTAGTGCATAATAGATAATATATT, the “gcPBM binding intensity (ln)” value worked out at 8.29.

With “TATGAATTTATCTACAACATTTGAAATAAATTAAAA [CACACA_negctrl_site79]”, the “gcPBM binding intensity (ln)” value stood at 6.72.

Regarding “AAAAAAAAAAAGTGCACACATAAAAATATGATCTAA [CACACA_site572]”, the “gcPBM binding intensity (ln)” value amounted to 11.5.

“TCATATATATTATACACACACATATATAAATATATA [CACACA_site967]”: the “gcPBM binding intensity (ln)” value came to 7.03.

With “AAAATAAAAATAAAAGCACACATAAATATATATATA [CACACA_site8409]”, the “gcPBM binding intensity (ln)” value amounted to 8.73.

Regarding “ATACATATTAACAAGGTGCAAATGGATTTCATAAAA [GTGCAC_site9775]”, the “gcPBM binding intensity (ln)” value was determined as 10.7.

Consider “TTTAATTTTTATATAACACACATATTGTAATTATGT [CACACA_site4566]”, for which the “gcPBM binding intensity (ln)” value worked out at 6.97.

For the sequence “AAGTATAGTCTTACATATATATATATATATATATAT [GTGCAC_negctrl_site280]”, the “gcPBM binding intensity (ln)” value came out at 9.42.

For “AAAAAAAAATTATTCACACATATATATATATATATA [CACACA_site5579]”, the “gcPBM binding intensity (ln)” value is 9.38.

As for “ATAAATGAACAAGTGGCACACACACCGTATAACTAA [CACACA_site9047]”, the “gcPBM binding intensity (ln)” value came to 6.91.

Turning to “TATTATATTTTTATTTGTACGTAAAATTAAGTTATG [XGTACX_site2405]”, the “gcPBM binding intensity (ln)” value was determined as 7.14.

Consider “TTGATTATAATTAGTACACACAAAATACATGCGGGG [CACACA_site2277]”, for which the “gcPBM binding intensity (ln)” value was 7.82.
